This is part of a sample that, as a whole, favours compounds with a hit. Of some 83,000 tested, about 20% had one in any assay.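 48-hour exposure, single concentration, 96-well plates; percent growth endpoint where 0 means no net growth. Active: below 10.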 A number with no mark means an inactive call.
The compounds below were run on MDA-MB-468 breast (assay: NCI-60 one-dose screen, 48 h (100 = growth as untreated, 0 = no growth, -100 = all killed)). Conditions: 10 µM unless noted.
`C[C@]12C[C@@H](CO)[C@H](O)C[C@@H]1CC[C@@H]1[C@@H]2CC[C@]2(C)[C@@H](O)CC[C@@H]12` was tested, and the growth was 106%. Work on `CCOP(=O)(OCC)Oc1ccc(Sc2ccc(OP(=O)(OCC)OCC)cc2)cc1` yielded a growth of 107%. With `CN=C(NN)NN` the growth was 112%. `O=P1(N(CCCl)CCCl)NCCCO1` (centres undefined) gave a growth of 108%.

Source: PubChem BioAssay (NCI)
